# Experimental data reported in PubChem BioAssay.
# Inconclusive results are not listed. Active and inactive are the calls of the source.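 Rule for the calls, unless noted: active = binding below the plate cutoff, the plate median minus 3 SD, with a reading above zero; inconclusive = below the plate cutoff but reading exactly zero; inactive = the rest.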
# Columns and labels:
# [1] = yeast TOR pathway RPL19A-GFP modulators, primary screen, cell-based, S. cerevisiae, multiplex flow cytometry (AID 1862; in the data active = percent of DMSO control GFP below about 86%;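 note: lower values mimic rapamycin by blocking the RPL19A rise seen in DMSO cells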); conditions: S. cerevisiae RPL19A-GFP strain, flow cytometry fluorescence, 3 h; at 10 µM; stronger effect = lower value
# [2] = modulators of MEP2-GFP levels in yeast, primary screen, S. cerevisiae, multiplex flow cytometry (AID 1867;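 active = GFP response, as percent of the DMSO control, above the screen-wide mean plus 3 SD, about 139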;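 note: median GFP channel fluorescence of barcode-gated MEP2-GFP cells measured by flow cytometry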); conditions: S. cerevisiae MEP2-GFP strain, 3 h, at 10 µM, stronger effect = higher value, 100% means same as DMSO wells
# [3] = modulators of CIT2-GFP expression in yeast, primary screen, S. cerevisiae, GFP fusion, multiplex flow cytometry (AID 1870;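 active = percent response above a set limit, the screen-wide mean plus 3 SD, cut at about 130% in these data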;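 note: barcoded CIT2-GFP strain pooled with four other GFP strains with rapamycin as positive control; median GFP fluorescence per well over plate mean of DMSO wells so 100% = DMSO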); conditions: 3 h, at 10 µM, stronger effect = higher value
# [4] = modulators of LAP4-GFP expression in yeast, primary screen, S. cerevisiae, multiplex flow cytometry (AID 1873;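 active = GFP signal, as percent of the solvent control, above the screen mean plus 3 SD, about 149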); conditions: 3 h, at 10 µM, stronger effect = higher value
# [5] = modulators of AGP1-GFP expression in yeast TOR pathway, primary screen, cell-based, multiplex flow cytometry, S. cerevisiae (AID 1887;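 active = GFP signal above the screen-wide mean plus 3 SD, that is over about 124.5% of the solvent control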;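 note: AGP1-GFP fusion strain of S. cerevisiae within a five-strain barcoded multiplex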); conditions: 3 h, at 10 µM, stronger effect = higher value
# [6] = inhibitors of CD8+ T cell-vesicle binding, pilot screen, LFA-1/ICAM-1 modulator project, MLPCN validation set, flow cytometry (AID 2523;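 active = response below a set limit, under 55% cells CD8-positive and vesicle-bound, and CD8 cells' 90th-percentile brightness under 279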;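 for vesicle binding response: mean PE anti-B7-1 fluorescence of CD8+ cells relative to row control; 100% = QL9-loaded vesicles with DMSO vehicle in the same plate row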); conditions: 2C mouse CD8+ T cells, at 7 µM, stronger effect = lower value; double positive events: measured here: CD8+/vesicle+ event percentage
# [7] = biological target: Integrin beta-1 (Homo sapiens) + Integrin alpha-4 (Homo sapiens) (UniProt P13612+P05556); assay: inhibition of HUTS-21 binding to VLA-4, pilot screen, VLA-4 allosteric modulator project, U937 cells, HUTS-21 mAb, flow cytometry, validation set (AID 2674;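 active = inhibition above 50%, about 3 SD of the validation set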;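 note: antibody binding induced by the VLA-4 ligand LDV present at three times its Kd; 0% = LDV ligand with antibody and no compound and 100% = antibody without LDV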); conditions: HUTS-21 LIBS mAb binding, at 6.7 µM, stronger effect = higher value, binding induced by LDV ligand
# [8] = superoxide lowering in aged yeast cells, pilot screen, validation compound set (AID 2706;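 active = superoxide response below 65% of plate, a cut near 3 SD across the whole screen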;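 note: yeast exposed to compound for one week at 30 degrees C before staining; 100% = mean of all compound wells on the same plate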); conditions: S. cerevisiae aging, superoxide DHE fluorescence; at 10 µM; stronger effect = lower value
# [9] = biological target: Beta-adrenergic receptor kinase 1 (Homo sapiens) (UniProt P25098); assay: GRK2 binders displacing RNA aptamer, biochemical, validation, human GRK2, bead flow cytometry (AID 488806;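 active = aptamer binding inhibition above 30%, about 3 SD of noise from non-fluorescent compounds; inactive = inhibition at or below 30%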); conditions: bead-bound GRK2, FAM-aptamer displacement, at 10 µM, stronger effect = higher value
# [10] = biological target: Beta-2 adrenergic receptor (Homo sapiens) (UniProt P07550); assay: beta2AR agonists driving receptor internalization, pilot screen, cell-based, FAP fluorogen, flow cytometry, validation set (AID 504459;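 active = percent response above 42, roughly 3 SD of non-fluorescent test compounds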;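 note: agonist-driven loss of surface beta2AR via internalization measured by FAP dye flow cytometry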); conditions: Am2.2-beta2AR cells, FAP surface receptor flow cytometry; at 10 µM; stronger effect = higher value
# [11] = biological target: AP-2 complex subunit beta (Homo sapiens) (UniProt P63010); assay: inhibitors of arrestin peptide binding to AP2, pilot screen, biochemical, validation set, GST-AP2 beads, flow cytometry (AID 504541;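 active = inhibition above 54%, about 3 SD of non-fluorescent compounds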;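 note: AP2 carries R879A mutation and is captured from E. coli lysate; bead-bound FITC arrestin peptide fluorescence measuring arrestin peptide binding to AP2; 0% = DMSO wells and 100% = excess unlabeled arrestin peptide control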); conditions: FITC arrestin peptide, at 10 µM, stronger effect = higher value, AP2 beta2 appendage fragment, R879A mutant
# [12] = yeast V-ATPase proton transport modulators, S. cerevisiae, pHLuorin, HTS validation (AID 504600; in the data active = response above about 15%;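 note: plate controls were DMSO for no effect and reference compound for full effect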); conditions: S. cerevisiae pHLuorin cytosolic pH, at 10 µM, stronger effect = higher value
# [13] = tested on: anti-desmoglein-3 scFv antibody binding to human DSG3; assay: inhibitors of anti-DSG3 scFv binding to DSG3, pilot screen, biochemical, validation compound set, bead-based, flow cytometry (AID 588368); conditions: Protein G beads, DSG3-Fc, scFv-GFP binding, at 10 µM, stronger effect = lower value;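 note: signal is the median channel fluorescence of bead-bound GFP antibody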
# [14] = inhibitors of fungal efflux pumps CDR1, CDR2, MDR1, pilot screen, validation compound set, multiplex, phenotypic (AID 588506;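 active = efflux inhibition above 0.42, the validation set average plus 4 SD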;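 note: Nile Red retained in cells so higher fluorescence means more efflux inhibition; 0 = negative control wells and 1 = enniatin B 25 µM full block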); conditions: S. cerevisiae pump-expressing triplex, Nile Red efflux flow cytometry; at 10 µM; stronger effect = higher value; the pumps come from Candida albicans
# [15] = biological target: ATP-binding cassette sub-family B member 6 (Homo sapiens) (UniProt Q9NP58); assay: ABCB6 transporter inhibitors, pilot screen, K562-ABCB6 cells, flow cytometry, validation set (AID 588550;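 active = inhibition above the screen-wide mean plus 3 SD, about 51%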;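 note: 0% = DMSO wells and 100% = benzethonium chloride 70 µM positive control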); conditions: K562-ABCB6 porphyrin accumulation, 1 h, at 10 µM, stronger effect = higher value
# [16] = promoters of myeloid differentiation in arrested cells, primary screen, cell-based, GFP/MAC1 double positive, flow cytometry, validation set (AID 588685;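 active = differentiation response of at least 50%, scaled between solvent and reference control, from cells with both markers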;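 note: compound exposure lasts four days before antibody staining and flow analysis; 0% = DMSO wells and 100% = 5 µM fulvestrant positive control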); conditions: ER-HoxA9 marrow cells, stronger effect = higher value, normalized: vehicle 0, fulvestrant 100
# ATP-binding cassette sub-family B member 6 (Homo sapiens), sequence (Q9NP58 whole entry, looked up): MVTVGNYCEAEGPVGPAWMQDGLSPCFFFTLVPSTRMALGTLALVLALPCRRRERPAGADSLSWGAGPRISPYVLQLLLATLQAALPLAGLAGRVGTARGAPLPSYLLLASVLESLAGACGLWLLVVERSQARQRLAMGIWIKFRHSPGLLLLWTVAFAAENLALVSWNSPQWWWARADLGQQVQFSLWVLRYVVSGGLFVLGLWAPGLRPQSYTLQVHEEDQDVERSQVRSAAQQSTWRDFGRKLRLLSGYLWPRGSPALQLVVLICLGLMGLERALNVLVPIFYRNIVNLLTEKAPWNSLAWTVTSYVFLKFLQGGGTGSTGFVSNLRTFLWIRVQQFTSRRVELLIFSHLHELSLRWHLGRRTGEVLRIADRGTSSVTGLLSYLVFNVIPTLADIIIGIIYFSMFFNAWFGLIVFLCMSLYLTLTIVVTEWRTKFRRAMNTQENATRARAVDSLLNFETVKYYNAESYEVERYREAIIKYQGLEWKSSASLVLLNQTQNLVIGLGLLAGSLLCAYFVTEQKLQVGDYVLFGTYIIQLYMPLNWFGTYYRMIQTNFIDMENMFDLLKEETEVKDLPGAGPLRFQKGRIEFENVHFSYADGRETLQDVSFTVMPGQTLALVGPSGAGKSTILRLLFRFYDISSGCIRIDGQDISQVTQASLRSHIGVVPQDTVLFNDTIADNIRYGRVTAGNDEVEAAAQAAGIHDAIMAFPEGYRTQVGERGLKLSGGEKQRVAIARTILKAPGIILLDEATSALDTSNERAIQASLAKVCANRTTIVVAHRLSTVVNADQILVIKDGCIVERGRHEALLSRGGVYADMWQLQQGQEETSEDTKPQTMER
# AP-2 complex subunit beta (Homo sapiens), sequence (P63010 whole entry, looked up, the tested form may be a part, one chain of several): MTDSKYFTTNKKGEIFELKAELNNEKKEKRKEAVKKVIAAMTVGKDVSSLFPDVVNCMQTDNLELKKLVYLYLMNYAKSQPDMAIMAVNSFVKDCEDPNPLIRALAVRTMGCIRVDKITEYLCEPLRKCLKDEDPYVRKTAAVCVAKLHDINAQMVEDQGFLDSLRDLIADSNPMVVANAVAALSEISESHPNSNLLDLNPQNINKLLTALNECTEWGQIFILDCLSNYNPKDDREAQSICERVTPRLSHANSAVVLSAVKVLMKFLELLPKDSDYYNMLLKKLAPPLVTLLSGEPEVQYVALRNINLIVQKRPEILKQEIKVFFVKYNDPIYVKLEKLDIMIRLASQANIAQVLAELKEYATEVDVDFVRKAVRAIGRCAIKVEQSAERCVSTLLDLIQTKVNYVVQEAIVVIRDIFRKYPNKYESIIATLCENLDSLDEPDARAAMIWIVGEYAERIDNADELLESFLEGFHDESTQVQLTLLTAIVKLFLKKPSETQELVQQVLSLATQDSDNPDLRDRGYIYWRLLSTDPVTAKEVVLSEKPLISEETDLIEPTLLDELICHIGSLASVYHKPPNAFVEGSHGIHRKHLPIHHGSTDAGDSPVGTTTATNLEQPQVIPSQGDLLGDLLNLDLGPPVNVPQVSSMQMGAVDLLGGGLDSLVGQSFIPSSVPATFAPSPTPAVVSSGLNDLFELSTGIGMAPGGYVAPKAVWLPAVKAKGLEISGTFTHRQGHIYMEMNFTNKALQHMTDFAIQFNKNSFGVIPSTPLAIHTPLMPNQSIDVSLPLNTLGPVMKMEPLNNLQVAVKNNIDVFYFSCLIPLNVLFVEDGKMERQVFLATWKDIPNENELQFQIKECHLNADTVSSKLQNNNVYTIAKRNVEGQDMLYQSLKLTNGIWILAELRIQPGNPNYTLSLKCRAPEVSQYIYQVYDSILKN
# Beta-adrenergic receptor kinase 1 (Homo sapiens), sequence (P25098 whole entry, looked up): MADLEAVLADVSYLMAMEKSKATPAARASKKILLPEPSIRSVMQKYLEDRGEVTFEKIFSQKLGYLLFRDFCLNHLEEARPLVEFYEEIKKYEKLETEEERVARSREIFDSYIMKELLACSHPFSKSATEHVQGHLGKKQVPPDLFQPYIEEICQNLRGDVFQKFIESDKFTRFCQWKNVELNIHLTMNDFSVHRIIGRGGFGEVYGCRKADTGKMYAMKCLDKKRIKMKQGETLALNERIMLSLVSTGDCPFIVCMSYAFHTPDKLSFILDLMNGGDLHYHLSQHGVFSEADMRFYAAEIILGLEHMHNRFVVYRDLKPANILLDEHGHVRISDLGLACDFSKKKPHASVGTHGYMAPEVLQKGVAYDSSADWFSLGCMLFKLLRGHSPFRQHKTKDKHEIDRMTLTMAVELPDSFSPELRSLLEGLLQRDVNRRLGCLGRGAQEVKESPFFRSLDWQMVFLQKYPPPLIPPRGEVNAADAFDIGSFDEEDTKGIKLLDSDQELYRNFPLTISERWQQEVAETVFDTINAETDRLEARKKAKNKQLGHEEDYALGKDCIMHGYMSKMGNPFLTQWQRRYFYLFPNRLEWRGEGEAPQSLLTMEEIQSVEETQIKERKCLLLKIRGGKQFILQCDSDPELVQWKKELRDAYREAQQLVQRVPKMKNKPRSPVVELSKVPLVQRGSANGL
# Integrin beta-1 (Homo sapiens) + Integrin alpha-4 (Homo sapiens), sequence (P05556 whole entry, looked up): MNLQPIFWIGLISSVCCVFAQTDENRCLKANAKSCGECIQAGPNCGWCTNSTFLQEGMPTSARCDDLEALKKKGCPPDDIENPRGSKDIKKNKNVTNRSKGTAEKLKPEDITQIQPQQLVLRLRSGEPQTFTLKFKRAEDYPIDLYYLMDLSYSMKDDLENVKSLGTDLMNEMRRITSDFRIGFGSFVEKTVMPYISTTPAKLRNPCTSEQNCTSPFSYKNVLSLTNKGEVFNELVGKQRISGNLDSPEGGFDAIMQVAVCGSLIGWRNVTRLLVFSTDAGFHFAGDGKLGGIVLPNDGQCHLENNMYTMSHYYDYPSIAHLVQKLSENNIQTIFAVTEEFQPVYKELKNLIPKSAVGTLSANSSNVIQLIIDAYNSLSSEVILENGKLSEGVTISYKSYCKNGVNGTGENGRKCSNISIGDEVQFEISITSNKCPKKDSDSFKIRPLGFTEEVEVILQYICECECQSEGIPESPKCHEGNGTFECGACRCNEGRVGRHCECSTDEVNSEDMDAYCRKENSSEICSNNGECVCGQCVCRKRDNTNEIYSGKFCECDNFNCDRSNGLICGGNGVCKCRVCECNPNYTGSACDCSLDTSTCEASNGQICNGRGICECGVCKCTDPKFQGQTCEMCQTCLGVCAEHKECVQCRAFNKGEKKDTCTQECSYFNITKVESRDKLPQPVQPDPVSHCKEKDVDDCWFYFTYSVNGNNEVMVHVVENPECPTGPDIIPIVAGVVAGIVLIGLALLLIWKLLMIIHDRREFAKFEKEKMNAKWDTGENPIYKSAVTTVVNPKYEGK
# Integrin beta-1 (Homo sapiens) + Integrin alpha-4 (Homo sapiens), sequence (P13612 whole entry, looked up): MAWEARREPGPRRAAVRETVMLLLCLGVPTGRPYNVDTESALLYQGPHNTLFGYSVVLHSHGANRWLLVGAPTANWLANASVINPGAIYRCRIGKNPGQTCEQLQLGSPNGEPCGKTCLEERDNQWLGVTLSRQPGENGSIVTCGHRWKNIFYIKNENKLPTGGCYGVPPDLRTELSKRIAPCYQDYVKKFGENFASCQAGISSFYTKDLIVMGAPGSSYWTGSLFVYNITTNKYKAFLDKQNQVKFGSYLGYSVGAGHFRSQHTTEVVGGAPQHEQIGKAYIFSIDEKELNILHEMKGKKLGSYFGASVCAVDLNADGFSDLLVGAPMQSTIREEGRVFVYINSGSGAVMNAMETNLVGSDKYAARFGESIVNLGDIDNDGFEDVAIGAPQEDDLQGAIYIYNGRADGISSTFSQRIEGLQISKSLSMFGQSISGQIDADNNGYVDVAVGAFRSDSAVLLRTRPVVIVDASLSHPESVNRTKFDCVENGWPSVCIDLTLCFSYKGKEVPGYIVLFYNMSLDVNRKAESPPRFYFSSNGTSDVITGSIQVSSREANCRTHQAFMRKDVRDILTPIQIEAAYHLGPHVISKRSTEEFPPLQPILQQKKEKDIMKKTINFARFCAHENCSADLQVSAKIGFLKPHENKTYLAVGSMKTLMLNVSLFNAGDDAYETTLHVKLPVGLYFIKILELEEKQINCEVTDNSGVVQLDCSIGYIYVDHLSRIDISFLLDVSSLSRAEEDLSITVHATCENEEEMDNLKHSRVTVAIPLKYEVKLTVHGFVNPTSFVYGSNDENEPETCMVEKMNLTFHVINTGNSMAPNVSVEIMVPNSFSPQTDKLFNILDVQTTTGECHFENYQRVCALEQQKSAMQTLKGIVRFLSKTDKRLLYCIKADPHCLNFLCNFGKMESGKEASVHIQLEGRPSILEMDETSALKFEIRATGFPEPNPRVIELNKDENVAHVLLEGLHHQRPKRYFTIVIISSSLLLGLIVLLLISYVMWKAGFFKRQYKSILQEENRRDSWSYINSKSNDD
# Beta-2 adrenergic receptor (Homo sapiens), sequence (P07550 whole entry, looked up): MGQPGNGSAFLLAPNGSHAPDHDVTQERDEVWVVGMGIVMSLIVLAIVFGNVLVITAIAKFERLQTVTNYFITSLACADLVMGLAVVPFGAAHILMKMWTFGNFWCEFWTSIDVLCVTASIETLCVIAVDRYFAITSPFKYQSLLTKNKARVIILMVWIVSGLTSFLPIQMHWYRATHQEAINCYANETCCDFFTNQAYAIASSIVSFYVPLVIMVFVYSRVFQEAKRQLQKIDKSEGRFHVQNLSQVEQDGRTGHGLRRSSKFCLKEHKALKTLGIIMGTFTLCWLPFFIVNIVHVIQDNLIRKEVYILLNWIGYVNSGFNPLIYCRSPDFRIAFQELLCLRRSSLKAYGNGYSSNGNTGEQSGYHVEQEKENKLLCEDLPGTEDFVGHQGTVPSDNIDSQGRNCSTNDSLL
Structure (SMILES),percent of DMSO control GFP [1],GFP response vs DMSO [2],percent response of DMSO control [3],GFP response vs DMSO [4],"GFP response, % of DMSO [5]",double positive events [6] [%],vesicle binding response [6],inhibition [7],superoxide response (% of plate) [8],aptamer binding inhibition [9],response [10],inhibition [11],response [12],binding (% of control) [13],efflux inhibition (fraction of control) [14],inhibition [15],differentiation response [16]
Cc1cc(C)cc(Nc2nc3c([nH]2)c(=O)n(C)c(=O)n3C)c1,102% (inactive),105% (inactive),112% (inactive),103% (inactive),105% (inactive),63.9,212% (inactive),6.95% (inactive),89.7% (inactive),-6% (inactive),6.07% (inactive),61% (active),-8.26% (inactive),102% (inactive),-0.14 (inactive),-9% (inactive),10.1% (inactive)
O=C1CC2(CCCC2)CC(=O)N1CCCCN1CCN(c2ncccn2)CC1,102% (inactive),104% (inactive),96.6% (inactive),91.4% (inactive),106% (inactive),64.3,1050% (inactive),7.85% (inactive),101% (inactive),3% (inactive),-19.5% (inactive),-0.56% (inactive),2.1% (inactive),101% (inactive),0.21 (inactive),9% (inactive),12% (inactive)
O=C1c2ccccc2N2C(=O)c3ccccc3C2N1Cc1ccco1 (stereo not drawn),104% (inactive),104% (inactive),110% (inactive),103% (inactive),89.8% (inactive),61,140% (inactive),-2.43% (inactive),95.6% (inactive),0% (inactive),-16.2% (inactive),-5.51% (inactive),-3.39% (inactive),99.6% (inactive),0.03 (inactive),-8% (inactive),-1.65% (inactive)
COc1cc2c3c(c1)C(C)CC(C)(C)N3C(=O)C2=O (stereo not drawn),92.4% (inactive),122% (inactive),110% (inactive),79.2% (inactive),94.7% (inactive),58.1,199% (inactive),15.2% (inactive),99% (inactive),89% (active),2.87% (inactive),0.2% (inactive),1.61% (inactive),105% (inactive),0.37 (inactive),12% (inactive),1.64% (inactive)
C=C(C)Cn1c(NCCOC)nc2c1c(=O)[nH]c(=O)n2C,103% (inactive),112% (inactive),104% (inactive),96.6% (inactive),98.8% (inactive),64.5,327% (inactive),-5.64% (inactive),98.4% (inactive),3% (inactive),3.03% (inactive),-1.55% (inactive),-1.65% (inactive),99.8% (inactive),-0.07 (inactive),-4% (inactive),0.24% (inactive)
COc1cccc(-n2c(C)c3c(OC)cccc(=O)c3c2C)c1,89.8% (inactive),140% (active),106% (inactive),85.8% (inactive),92.4% (inactive),49.9,53.8% (active),-33.3% (inactive),109% (inactive),5% (inactive),-3.28% (inactive),41% (inactive),-5.84% (inactive),103% (inactive),0.12 (inactive),0% (inactive),-4.91% (inactive)
COc1ccc(C2c3c(n[nH]c3C)CC(C)(O)C2C(C)=O)cc1OC (stereo not drawn),87.3% (inactive),129% (inactive),97.9% (inactive),76.5% (inactive),90.3% (inactive),67.8,58.4% (inactive),10.3% (inactive),106% (inactive),4% (inactive),-2.94% (inactive),-0.31% (inactive),0.84% (inactive),103% (inactive),-0.13 (inactive),7% (inactive),13.1% (inactive)
Cc1ccc(C(=O)O)cc1NC(=O)c1cccs1,100% (inactive),107% (inactive),99.3% (inactive),99.4% (inactive),98.6% (inactive),64.1,206% (inactive),-17.5% (inactive),109% (inactive),8% (inactive),4.14% (inactive),-1.98% (inactive),-0.65% (inactive),100% (inactive),0.04 (inactive),10% (inactive),0.41% (inactive)
CC[N+]1(CC)CC2=Cc3ccccc3CC2C1 (stereo not drawn),91.5% (inactive),121% (inactive),93.9% (inactive),80.3% (inactive),88.9% (inactive),64.8,178% (inactive),13.2% (inactive),90.8% (inactive),2% (inactive),0.79% (inactive),43.9% (inactive),-6.57% (inactive),99% (inactive),0.3 (inactive),13% (inactive),0% (inactive)
